An excerpt weighted towards active compounds, which were near 21% of everything screened.
CHX counter – counter-screen for Shiga toxin inhibitors: cycloheximide protein synthesis inhibition; cell reporter, cycloheximide protein synthesis inhibition counterscreen; max response, %; 300,000 tested, 12% active; in the data active means max response mostly above about 13%, no sharp cut-off; inactive means mostly below about 14%; further: read at 38.3 µM for the half of the compounds with a filed dose; 0% is about no effect
Shiga inhibitor – blocks Shiga toxin action in Vero cells; AID 2315; 290,000 tested, 9.2% active; inhibition, % at 38.7 µM; Vero cells, Shiga toxin protein synthesis inhibition reporter; in the data active means inhibition mostly above about 28%, no sharp cut-off; inactive means mostly below about 43%; further: 0% is about no effect
Pf growth 48h – inhibits P. falciparum growth in the first generation, 48 h; P. falciparum luciferase growth in erythrocytes, 48 h; Potency, µM (top dose mostly 28.7 µM), for the others: at the highest dose activity change, negative = inhibition, hits mostly inhibitors; 310,000 tested, 5.9% active; further: potency means the concentration at half of the fitted maximal effect; on the % scale 0 is the no-effect control and ±100 the full control effect
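Luminescence readout; reporter = integrated firefly luciferase in P. falciparum. RBC culture at 2% hematocrit, 0.1% parasitemia final, 37 C/5% CO2; decreased signal taken as growth inhibition.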
Sm TGR block – blocks Schistosoma mansoni thioredoxin glutathione reductase. 360,000 tested, 3% active. Q962Y6. purified TGR, DTNB reduction, TNB absorbance 405 nm. Potency, µM (top dose mostly 114 µM), inactives show at the top dose activity change, negative = inhibition, most hits filed as inhibitors. AID 485364; further: potency means the concentration at half of the fitted maximal effect; on the % scale 0 is the no-effect control and ±100 the full control effect; nearly all actives have a fitted effect of over 60% in size
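First, TGR (20 nM dispensed) and NADPH were mixed with compound. Second, a 15 min room-temperature incubation followed. Third, further NADPH and then DTNB were added to start the reaction. Finally, TNB absorbance was monitored kinetically.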
NS1 inh – inhibitors of influenza NS1 protein function | Potency, µM (titrated, usually from 46.1 µM), without a hit: top-dose activity, positive = more growth | 270,000 tested, 0.4% active; calls by dose curve; further: potency means the concentration at half of the fitted maximal effect; actives are rising curves; nearly all actives have a fitted effect of over 50% in size
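Recovery from NS1-induced slow growth read by OD600 in budding yeast switched to galactose assay medium (pH 6.0, -URA) at 1:100 dilution. Compound 23 nl per well; the matching strain lacking NS1 serves as control.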
Pf growth 96h – P. falciparum growth inhibition at 96 hour, primary screen for plastid delayed-death inhibitors. Potency, µM (doses to about 28.7 µM), for inactives: top-dose activity change, negative = inhibition, hits mostly inhibitors. P. falciparum luciferase reporter growth, 96 h. AID 504834. 320,000 tested, 6.9% active; further: potency means the concentration at half of the fitted maximal effect; on the % scale 0 is the no-effect control and ±100 the full control effect
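Readout is luminescence from an integrated firefly luciferase in P. falciparum. Red cells, 2% hematocrit and 0.05% parasitemia final, were cultured with compound through two parasite generations (96 hours) at 37 C, 5% CO2.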
* marks the source's active call; other numbers are inactive results; i = inactive; ? = inconclusive; . = not tested or not shown; ! = not active in a repeat; [ ] = another dose, or the depositor's remark. Unless noted, the call rests on the fitted dose curve; in most records, active means well fitted curve in the direction sought with a large enough effect; inconclusive means small, poorly fitted or top-dose-only effect, or another doubt; inactive means no such curve, though single readings can be large; an effect the other way counts as inactive or inconclusive.

SMILES | CHX counter | Shiga inhibitor | Pf growth 48h | Sm TGR block | NS1 inh | Pf growth 96h
CC(C)OC(=O)c1cc(-c2ccc(C=O)o2)ccc1Cl | 11* | 21 | 31% | ? | -18% | 15µM*
COc1cc(O)c(C(CCN2CCOCC2)c2ccc3c(c2)OCO3)c(OC)c1 (stereo not drawn) | -3 | -3 | 1.7µM* | -30% | -1% | 2.3µM*
COc1ccc(Cl)cc1C(=O)NCCN1CCOCC1 | -3 | 7 | -6% | 9% | 2% | ?
Cc1cc(C(=O)CN2C(=O)NC3(CCCc4ccccc43)C2=O)c(C)n1Cc1ccccc1 (stereo not drawn) | 25* | 20 | . | -20% | 15% | 1.2µM*
COc1ccc(OC)c(Nc2sc(C(=O)c3ccccc3)c(N)c2S(=O)(=O)c2ccccc2)c1 | . | . | . | 1% | . | .
CCN(CC(=O)NC1CCS(=O)(=O)C1)S(=O)(=O)c1c(C)c(C)cc(C)c1C (stereo not drawn) | . | . | 16% | 3% | . | 12%
CCOc1ccc(Br)cc1C(=O)N/N=C/c1cccnc1 | 4 | -4 | -1% | 2% | -5% | ?
COc1ccc(C(CNC(=O)Cc2ccc(Cl)cc2)N2CCOCC2)cc1 (stereo not drawn) | . | . | . | -11% | . | .
COc1cccc(-c2ccc(NC(=O)C3CCCN(Cc4cnc(N(C)C)s4)C3)cc2)c1 (stereo not drawn) | 30* | 5 | ? | -1% | -5% | -28%
COc1ccc(-c2nc(NC(C)=O)sc2-c2ccccc2)cc1 | 14 | -2 | ? | 2% | 11% | ?
O=C1CC(SC2=NCCS2)C(=O)N1c1ccc(Cl)cc1 (stereo not drawn) | -3 | -6 | 2% | 56µM* | 1% | i
Nc1nonc1C(=O)N/N=C/c1cc(Br)ccc1O | 32* | 82* | 4.1µM* | 3% | 0% | 13%
Cc1ccc(-c2cc(=O)c3cc(C)ccc3[nH]2)cc1 | 43*! | 59*! | -6% | -10% | 6% | ?
CC(=O)Nc1ccc(-c2c(C)cc3oc(=O)cc(-c4ccccc4)c3c2C)cc1 | 3 | i | . | . | . | .
CCOc1cccc(CNCCSc2nnnn2C)c1 | 4 | 11 | 26% | 0% | 14% | ?
c1ccc(-c2csc(NNC3=NCCCCC3)n2)cc1 | 39* | 39 | . | 0% | 15% | ?
O=C(CN1C(=O)c2ccccc2S1(=O)=O)Nc1ccc(S(=O)(=O)Nc2ncccn2)cc1 | . | . | -17% | -11% | . | 0%
Cc1cc(C)c2cccc(N)c2n1 | -1 | -11 | 22% | -9% | 3% | -59%
COc1ccc(/C=C/S(=O)(=O)NCc2ccccc2)cc1OC | -1 | -10 | 12µM* | -7% | . | 39%
O=C(COc1ccc(C(=O)c2ccccc2)cc1)NCC(=O)Nc1ccccc1Br | -2 | -1 | 3% | -3% | -20% | -12%
S[C@@H]1CCCN(Cc2ccccc2)C1 | . | . | . | . | 3% | .
CCOC(=O)C1CCCN(Cc2ccc(O)c(OC)c2)C1 (stereo not drawn) | -2 | -8 | 9% | ? | -6% | -3%
Clc1ccc(-c2nnc(-c3cccnc3)o2)cc1 | 20* | 56* | 72% | 3% | -21% | ?
CC1Oc2ccccc2N(Cc2ccccc2Cl)C1=O (stereo not drawn) | -2 | 3 | ? | -23% | -11% | 12µM*
CC1(C(=O)O)CCC(C(=O)N2CCCCC2)C1(C)C (stereo not drawn) | 8 | -10 | 9% | 20% | 2% | 18%
SMILES | CHX counter | Shiga inhibitor | Pf growth 48h | Sm TGR block | NS1 inh | Pf growth 96h
O=C(Nc1ccccc1C(=O)N/N=C/c1ccc(O)cc1)c1ccccc1 | 29* | 31 | 98% | 2% | 3% | 2%
O=C(Cc1n[nH]c(=O)c2ccccc12)OCC(=O)c1ccc(F)c(F)c1 | . | . | -4% | -12% | . | 31%
COc1cccc(C2C3=C(N=C4SCC(=O)N42)c2ccccc2CC3)c1OC (stereo not drawn) | -1 | 21 | 12µM* | -7% | 4% | 186%
Cc1cccc(C)c1OCc1cc(C(=O)N2CCNC(=O)C2)no1 | 24* | 16 | -4% | 0% | 7% | ?
Cc1onc(-c2ccccc2Cl)c1C(=O)NCc1ccc(F)cc1 | -1 | -7 | 8% | 5% | -11% | ?
CCOC(=O)c1cc(-c2ccccc2)sc1NC(=O)C(C)Sc1nnc(C)s1 (stereo not drawn) | 11* | 39 | 13µM* | 5% | ? | ?
Cc1ccc2oc(C(=O)NCC(c3ccco3)N3CCCC3)c(C)c2c1 (stereo not drawn) | 20* | 41 | -14% | -6% | 8% | ?
Oc1ccc2ccccc2c1CN1CCN(c2ccccc2F)CC1 | -3 | -8 | ? | 11µM* | -16% | 31%
Cc1ccccc1OCC(=O)Nc1ccccc1-c1ccccc1 | 18* | 42* | -54% | -15% | 7% | ?
NC(=O)c1ccc(NC(=O)CNCc2ccccc2Cl)cc1 | 14* | 49* | 14% | 3% | 4% | 7%
O=C(CCc1nnc(COc2ccccc2)o1)NCc1ccccc1 | 11 | 24 | 29% | 7% | 7% | ?
CCc1cc2c(-c3ccccc3)cc(=O)oc2cc1OCC(C)=O | -3 | . | -24% | -13% | -55% | 13µM*
COc1ccc(C(=O)Nc2ccccc2NC(=O)c2ccco2)c(OC)c1 | 0 | 38 | ? | 11% | . | 38%
O=C(CCn1c(=S)[nH]c2cc3c(cc2c1=O)OCO3)NCc1ccccc1Cl | -1 | -6 | 1% | -10% | -3% | ?
Cc1ccccc1OCC(=O)Nc1ccc(N2CCN(C)CC2)c(Cl)c1 | 29* | 85* | 33% | 8% | -3% | 10%
Cc1ccsc1/C=N/NC(=O)Cc1ccc(Cl)cc1 | 9 | 19 | -31% | 4% | -41% | 8%
Cc1ccc(CN2CCC(n3nccc3NC(=O)c3ccccc3C)CC2)o1 | -2 | 27 | -19% | -12% | 9% | 2.1µM*
Cc1ccc(C(=O)NCC(c2ccco2)N2CCCCC2)s1 (stereo not drawn) | . | . | ? | -18% | . | ?
Cc1c(C(=O)/C=C/N(C)C)nnn1-c1ccc(Cl)cc1Cl | 13 | 58* | -50% | -8% | -33% | ?
Cc1ccc(C)c(NC(=O)Cn2c(SCC(=O)NCc3ccccc3)nc3ccccc32)c1 | . | . | . | -16% | . | .
CC1(C)Cc2c(cnn2-c2ccc(F)cc2)C(NC(=O)CCN2CCCC2=O)C1 (stereo not drawn) | 30* | 47* | 2% | -13% | -3% | ?
Cc1cc(N2CCN(C)CC2)ccc1NC(=O)c1c2c(nc3ccccc13)CCN(Cc1ccccc1)C2 | -12 | -27 | ? | -7% | 8% | ?
